Source: the supplement of paper PMC10477191
± gives the standard deviation of the averaged measurements.

Test system: Drosophila virilis antennal basiconic sensillum AB9
Assay: odor-evoked OSN spike response (post minus pre-stimulus); higher = stronger neuronal excitation
Conditions: odor dilution: 10^-4
Protocol: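 Single sensillum recordings from antennal basiconic sensilla of D. virilis. A 500 ms pulse of odorant (10^-4 in mineral oil or DMSO) was delivered; the response is the change in spike frequency between the 1 s pre- and post-stimulus windows (spikes/s).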

Q: Which “odor-evoked OSN spike response” value does the source give for `CC(C)=O` [acetone] here?
A: The value was 93.7 ± 30 spikes/s.
